# HCMV inh = qHTS Assay for inhibitors of the human cytomegalovirus (HCMV); HFF cells, HCMV-luciferase reporter, 72 h; hits give low values; activity change, negative = inhibition, % at 57.5 µM; hit rate 4.5% among 410,000; in the data active = activity change below about -60%; inconclusive = no clear call, values can overlap the other calls; inactive = above about -39%
#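 Screen run at 2 compound doses on HFFs infected with reporter HCMV, MOI 1 PFU/cell. Luciferase activity from cell lysates at 72 h post infection gave inhibition relative to buffer-only and Salinomycin wells.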
# HCV inhibitor = qHTS Assay for Inhibitors of Hepatitis C Virus (HCV); Huh7.5.1 HCVcc-Cre infection, luciferase reporter, 44 h; Potency, µM (top dose mostly 41.8 µM), most hits filed as inhibitors; hit rate 3.4% among 340,000; AID 651820, 2012
#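 After 44 h co-culture of compound, cells and HCVcc-Cre (~0.5 moi), substrate is added for 15 min at room temperature and luciferase measured over 15 sec. Cells were seeded at 1,000/well and pre-cultured 4 h.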
# FMDV inh = High Throughput Screening for Foot and Mouth Disease Virus Antivirals | AID 1159524, 2015 | Potency, µM (highest dose often 57.9 µM), usual class: inhibitors | hit rate 1.2% among 410,000 | FMDV antiviral cell-based qHTS; calls by dose curve; tested in HEK293T cells; also: read-out not given here; nearly all actives have a fitted effect of over 45% in size
# AmpC no deterg = qHTS Inhibitors of AmpC Beta-Lactamase (assay without detergent); P00811; AmpC nitrocefin hydrolysis, absorbance 480 nm, 0.0001% Triton; Potency, µM (highest dose often 57.1 µM), usual class: inhibitors; hit rate 0.52% among 330,000; also: nearly all actives have a fitted effect of over 20% in size
# Target sequence (P00811 whole entry, looked up): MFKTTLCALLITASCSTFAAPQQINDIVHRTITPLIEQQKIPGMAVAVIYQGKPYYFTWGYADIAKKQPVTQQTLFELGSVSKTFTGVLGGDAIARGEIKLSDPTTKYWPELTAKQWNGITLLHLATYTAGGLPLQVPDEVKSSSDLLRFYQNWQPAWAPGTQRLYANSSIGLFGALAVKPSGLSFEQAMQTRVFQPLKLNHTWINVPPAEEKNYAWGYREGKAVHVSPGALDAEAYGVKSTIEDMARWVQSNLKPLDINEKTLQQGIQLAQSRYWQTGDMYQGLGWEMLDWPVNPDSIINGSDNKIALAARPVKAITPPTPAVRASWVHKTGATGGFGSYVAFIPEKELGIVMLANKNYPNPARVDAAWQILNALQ
#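 20 mM phosphate pH 7.0 + 0.01% (detergent screen) or 0.0001% Triton X-100; 5.3 nM AmpC reagent; cpd preinc 15 min RT; nitrocefin (800 uM stock) to start; A480 q20 s × 4 min; Activity was normalised to no-enzyme and no-compound control wells.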
# AmpC inh detg = qHTS Inhibitors of AmpC Beta-Lactamase (assay with detergent) | hit rate 0.041% among 370,000 | Potency, µM (highest dose often 114 µM), hits mostly inhibitors | AID 485294, 2010 | AmpC hydrolysis of nitrocefin, absorbance 480 nm, 0.01% Triton; also: nearly all actives have a fitted effect of over 25% in size
#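 20 mM phosphate pH 7.0 + 0.01% (detergent screen) or 0.0001% Triton X-100; 5.3 nM AmpC reagent; cpd preinc 15 min RT; nitrocefin (800 uM stock) to start; A480 q20 s × 4 min; Activity was normalised to no-enzyme and no-compound control wells.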
# Numbers stand for hits; - = inactive; ? = inconclusive; . = no result shown; + = active, no number; ! = repeats disagree. Compounds with a hit are over-represented: about 7.3% of the library has one in this group of screens. Unless noted, calls follow the shape of the dose curve; as a rule, active = well fitted curve in the direction sought with a large enough effect; inconclusive = small, poorly fitted or top-dose-only effect, or another doubt; inactive = no such curve, though single readings can be large; an effect the other way counts as inactive or inconclusive.
SMILES,HCMV inh,HCV inhibitor,FMDV inh,AmpC no deterg,AmpC inh detg
CCOC(=O)C1=C(C)N=C2SC(C(=O)OC)=CC(=O)N2C1c1ccc(OC)cc1 (stereo not drawn),-,-,14µM,-,?
CCOC(=O)C1=C(C)N=c2s/c(=C\c3ccc(OCC(=O)O)cc3)c(=O)n2C1c1ccc(OC(C)C)cc1 (stereo not drawn),-,-,40µM,-,?
COc1cccc(-c2nc(-c3ccccn3)no2)c1,-61,?,20µM,-,-
CC(=O)Oc1c(C)cc(Cl)cc1C(=O)Nc1ccc([N+](=O)[O-])cc1Cl,-98,?,-,-,-
COc1ccc(C(=O)NCC(c2cccnc2)N2CCN(c3ccccc3OC)CC2)cc1 (stereo not drawn),-,.,?,.,-
CCOc1ccc2nc(N/C(N)=N/S(=O)(=O)c3ccc(C)cc3)nc(C)c2c1,-,.,-,.,.
CN=C1S/C(=C\c2ccc(Cl)cc2)C(=O)N1C,-,11µM,-,-,-
CCOc1ccc(CCNC(=O)CCSCc2ccc(Cl)cc2)cc1OCC,-,.,-,.,-
CS(=O)(=O)N1CCN(c2ccccc2NC(=O)c2ccc(-c3ccc(Br)cc3)o2)CC1,-,6.3µM,-,-,-
O=C1CSC(=S)N1Cc1cccnc1,-98,?,?,-,-
CN1C(=O)CSc2ccc(NC(=O)Nc3ccccn3)cc21,-,-,-,-,-
CCCN(C(=O)CSc1nc(C2CC2)n(-c2ccccc2)n1)C1CCS(=O)(=O)C1 (stereo not drawn),-,-,-,-,-
Cc1cc(N)c2cc(NC(=O)Nc3ccc4nc(C)cc(N)c4c3)ccc2n1,-99.3,.,.,.,.
COc1ccc(-c2csc(NC(=O)Cc3ccccc3F)n2)cc1OC,?,10µM,-,-,-
CN(CC(=O)Nc1cccc(F)c1)C(=O)c1ccc(N2CCCC2)c([N+](=O)[O-])c1,-61,?,-,-,-
O=C(NCc1ccco1)c1ccc2c(=O)n(Cc3ccco3)c(SCC(=O)N3CCCC3)nc2c1,-,12.6µM,-,-,?
CCCN(Cc1ccc(N(C)C)cc1)CC1CC1,-,-,.,-,-
COc1ccc2cc3cc(C(=O)Nc4ccccc4N4CCN(C)CC4)oc3nc2c1,-,10µM,?,-,-
Cc1cc(C(=O)COc2cccnc2[N+](=O)[O-])c(C)n1-c1ccccc1,-99,-,-,-,?
Cc1ccc(NC(=O)CCCn2c(=O)c3cccn3c3cccnc32)c(Cl)c1,-,.,-,.,-
COc1ccccc1/C=C(\NC(=O)c1ccc(OC)c(OC)c1)C(=O)Nc1cccc([N+](=O)[O-])c1,-61,-,-,-,-
CCOc1ccc(N2C(=O)S/C(=C\c3ccc(O)c(OCC)c3)C2=O)cc1,?,?,?,-,-
Cc1ccc(-n2nc(CO)c(C(=O)NCC(c3ccccc3)c3ccccc3)n2)cc1,-,.,-,.,-
COc1ccccc1N1CCN(C(CNC(=O)C(=O)NCCc2ccccc2)c2cccnc2)CC1 (stereo not drawn),-,.,25µM,.,-
CCCC(=O)N1CCC2(CC1)CN(C(=O)Nc1cccc(F)c1)[C@H](CO)c1c2c2ccc(OC)cc2n1C,-,.,.,.,.
SMILES,HCMV inh,HCV inhibitor,FMDV inh,AmpC no deterg,AmpC inh detg
C=C1N(S(=O)(=O)C(F)(F)F)CCC12CN(S(=O)(=O)c1ccc(C)cc1)c1ccccc12 (stereo not drawn),-70.4,.,.,.,.
COc1cccc2c(Cl)c(CCCl)c(C)nc12,-68.5,-,-,-,-
Cc1cccc(C(=O)N2CCN(c3ccccn3)CC2)c1,-,-,-,-,-
O=C(N/N=C/c1cc(Br)c(Br)o1)c1cc2ccccc2o1,+,-,-,-,?
COCC(C)NC(=O)c1cc2c(ccc3ccccc32)oc1=O (stereo not drawn),-,-,-,-,?
Cc1cc(Nc2ccc(C(C)C)cc2)nc(-n2nc(C)cc2C)n1,-91,.,-,.,-
C[C@@H]1[C@H]2[C@@H]3CC[C@@H](C3)[C@H]2CN[C@H]1c1cn(Cc2ccccc2)c2ccccc12,-,22µM,-,-,.
CCCc1cc(=O)[nH]c(SCCc2ccccc2)n1,-,-,-,-,-
O=C1/C(=C\c2ccc3c(c2)OCO3)CCC/C1=C/c1ccc2c(c1)OCO2,-89,-,-,-,-
Cn1c2ccccc2c2cc(/C=N/NC(=O)c3ccccc3F)ccc21,-,14.1µM,-,-,-
CC(=O)NS(=O)(=O)c1ccc(NC(=O)/C=C/c2cn(-c3ccccc3)nc2-c2ccccc2)cc1,?,-,-,-,-
Cc1ccc(C2c3[nH]c4ccccc4c3CCN2C(=O)c2ccc(N(C)C)cc2)cc1 (stereo not drawn),-,.,-,.,-
O=C(Nc1ccc(Br)cc1)c1ccc(F)c(S(=O)(=O)N2CCCc3ccccc32)c1,-99,.,?,.,-
O=C(Cn1cnc2ccccc21)Nc1ccc2c(c1)OCCCO2,?,11µM,-,-,-
COC(=O)C[C@@H]1C=C[C@@H](NC(=O)C2CCC2)[C@@H](CO)O1,-,.,-,.,.
Cc1nn(C)cc1CN(C)C(=O)c1nn2c(c1Cl)NC(c1cccs1)CC2C(F)(F)F (stereo not drawn),-78,-,.,-,?
COC(=O)[C@]1(C#N)[C@H](CC(C)C)C(=O)N(Cc2ccc(Cl)cc2)[C@@H]1c1ccc(OC)cc1,-,.,.,.,.
Cc1ccc2nc(/C(C#N)=C/c3ccc(-c4ccc(F)cc4F)o3)[nH]c2c1,-,.,-,.,-
CC(C)(C)c1cc(Cl)c(O)c(NC(=S)NC(=O)c2cccnc2)c1,-95,?,-,-,-
COC(=O)c1ccc(NC(=O)N2CCc3c([nH]c4ccccc34)C2c2ccc(C)cc2)cc1 (stereo not drawn),-,.,-,.,-
COc1cc(C(=O)Nc2ccc(S(=O)(=O)N3CCc4ccccc43)cc2)cc(OC)c1OC,-,14µM,-,-,-
COc1ccc(C2Nc3ccccc3C(=O)N2Cc2ccco2)cc1COc1ccc(NC(C)=O)cc1 (stereo not drawn),-62,?,-,-,-
O=C(Nc1cccc(NC(=O)c2ccc(Cl)cc2Cl)c1)c1cccnc1,-,32µM,?,-,-
O=c1nc(N/N=C/c2ccccn2)cn[nH]1,-,?,-,-,-
CC(/C=C/c1ccccc1)=N\NC(=O)CCc1ccccc1,-,?,-,-,-
Cc1ccc(S(=O)(=O)N/N=C/c2c[nH]c3ccccc23)cc1,-,?,-,-,-
Cc1ccc(OCC(=O)Nc2ccncc2)cc1C,-,.,-,.,.
COc1ccc(/C=N/Nc2ncnc3c2[nH]c2ccc(C)cc23)c(OC)c1OC,-80.2,?,-,-,-
CC(C)(C)C(=O)/C(=C/c1ccncc1)n1cncn1,-99.8,2.24µM,11.2µM,-,-
Cc1c(-c2ccc(Cl)cc2)c(=O)oc2c(CN3CCN(C)CC3)c(O)ccc12,-,.,-,.,-

# Screening results (PubChem)
